Test results published in the supplement of paper PMC3545927.
The list shows a part of the results. The hit rate among all sequences tested is not known here.

Molecular target: furin, P09958
Assay: furin cleavage Z-score vs untreated control; higher = more cleavage, active = 3.5 or more, inactive = 1 or less, 8 variable residues between constant flanks
Method in brief: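 The cleavage Z-score is the log read count relative to furin-free reactions, lowess-adjusted and scaled by median absolute deviation. Counts came from sequencing DNA released from bead-bound 8-mer peptide–cDNA fusions after digestion with purified furin for 7.5, 15 or 30 min.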
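Note: purified furin at 1:10 enzyme:substrate in 50 mM HEPES pH 7.5.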

Sequence of furin, P09958 (P09958 whole entry): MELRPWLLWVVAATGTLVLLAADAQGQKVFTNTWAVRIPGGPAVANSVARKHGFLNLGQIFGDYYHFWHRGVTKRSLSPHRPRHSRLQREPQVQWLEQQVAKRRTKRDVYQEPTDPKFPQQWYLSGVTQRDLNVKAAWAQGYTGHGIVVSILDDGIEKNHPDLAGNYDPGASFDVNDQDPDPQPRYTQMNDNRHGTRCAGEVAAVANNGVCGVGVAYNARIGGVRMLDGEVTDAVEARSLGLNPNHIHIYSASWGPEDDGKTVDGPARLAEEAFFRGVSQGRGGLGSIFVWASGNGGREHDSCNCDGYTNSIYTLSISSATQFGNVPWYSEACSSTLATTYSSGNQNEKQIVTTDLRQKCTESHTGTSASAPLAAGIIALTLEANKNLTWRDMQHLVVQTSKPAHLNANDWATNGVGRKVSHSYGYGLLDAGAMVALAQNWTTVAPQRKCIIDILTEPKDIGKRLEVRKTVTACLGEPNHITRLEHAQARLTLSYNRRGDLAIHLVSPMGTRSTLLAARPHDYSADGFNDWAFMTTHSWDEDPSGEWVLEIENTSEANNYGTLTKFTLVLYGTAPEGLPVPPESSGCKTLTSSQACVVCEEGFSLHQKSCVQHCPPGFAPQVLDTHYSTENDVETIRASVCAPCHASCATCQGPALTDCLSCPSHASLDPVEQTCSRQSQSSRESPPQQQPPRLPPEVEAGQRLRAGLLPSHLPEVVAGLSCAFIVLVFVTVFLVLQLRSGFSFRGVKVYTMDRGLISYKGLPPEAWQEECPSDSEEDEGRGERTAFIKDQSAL

Row | Sequence | furin cleavage Z-score (7.5 min) | furin cleavage Z-score (15 min) | furin cleavage Z-score (30 min)
1 | CARLRRAADHAGNASASA [FS-2712] | 8.97 (active) | 8.17 (active) | 7.64 (active)
2 | CARLRRDTQQAGNASASA [FS-2494] | 8.34 (active) | 9.45 (active) | 7.24 (active)
3 | CARLRRVVGQAGNASASA [FS-1747] | 0.978 (inactive) | -0.277 (inactive) | 1.66
4 | CARIRRRASQAGNASASA [FS-2032] | 3.16 | 3.54 (active) | 4.94 (active)
5 | CARLRRQKLSAGNASASA [FS-2576] | 0.0621 (inactive) | 0.201 (inactive) | -0.745 (inactive)
6 | CARLRRVSHQAGNASASA [FS-1861] | -2.01 (inactive) | 0.557 (inactive) | 1.98
7 | CARLRREPGGAGNASASA [FS-2713] | -0.934 (inactive) | -0.299 (inactive) | -0.815 (inactive)
8 | CARLKRIISHAGNASASA [FS-2706] | 0.518 (inactive) | -1.37 (inactive) | -0.856 (inactive)
9 | CARLRRRTSHAGNASASA [FS-2716] | 1.21 | 1.27 | 4.1 (active)
10 | CARDRRMMSQAGNASASA [FS-2653] | 0.37 (inactive) | 0.534 (inactive) | 0.367 (inactive)
11 | CAMEECSQHSAGNASASA [HC1777] | 2.1 | 0.565 (inactive) | 0.168 (inactive)
12 | CAPPEELKFQAGNASASA [NG7] | -0.102 (inactive) | -1.12 (inactive) | 0.127 (inactive)
